Compound activity: PubChem, National Center for Advancing Translational Sciences (NCATS)
Luciferase inh = blocks purified firefly luciferase enzyme activity. P08659. purified P. pyralis luciferase, luminescence, biochemical. Potency, µM (highest dose often 115 µM), actives largely listed as inhibitors. 76,000 compounds, 2.5% hits; further: nearly all actives have a fitted effect of over 65% in size
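Purified P. pyralis luciferase (10nM final) in 50mM Tris acetate pH 7.5, 10mM Mg acetate, 0.01% Tween-20, 0.05% BSA with 10uM D-luciferin and 10uM ATP. Compounds titrated qHTS. Luminescence imaged on CCD.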
hNpr1 antagonist = blocks ANP-stimulated signaling of human Npr1 receptor | P16066 | HEK293 hNpr1 GloSensor cGMP, ANP-stimulated luminescence | Potency, µM (top dose mostly 46.3 µM), for the others: at the highest dose activity change, negative = inhibition, hits mostly inhibitors | 76,000 compounds, 1.6% hits; calls by dose curve; further: nearly all actives have a fitted effect of over 60% in size
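Compound pre-incubated 30 min at room temperature on GloSensor-loaded HEK293 cells stably carrying hNpr1 and the pGS-40F cGMP biosensor. Stimulation uses hNppA at 0.1 nM final; luminescence is taken at baseline and 20 min post-agonist.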
HEK293 tox = kills HEK 293 cells; HEK 293 viability, ATP luminescence (CellTiter-Glo), 48-72 h; Potency, µM (top dose mostly 115 µM), inactives show top-dose activity change, negative = cytotoxicity, most hits filed as inhibitors; 94,000 compounds, 6.6% hits; further: nearly all actives have a fitted effect of over 60% in size
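HEK 293 seeded at 250 cells/well receive compound via pintool. After 48 or 72 hr at 37 degree Celsius, 5% CO2 and 95% humidity, CellTiter-Glo is dispensed and luminescence read following 10 min at room temperature.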
NIH3T3 tox = NIH 3T3 cell cytotoxicity. 94,000 compounds, 4.3% hits. NIH 3T3 viability, CellTiter-Glo ATP luminescence, 48-72 h. Potency, µM (top dose mostly 96.7 µM), for the others: top-dose activity change, negative = cytotoxicity, hits mostly inhibitors. AID 1345082; further: nearly all actives have a fitted effect of over 55% in size
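NIH 3T3 cells at 400 cells/well received 23 nL of compound by pintool and were incubated 48 or 72 h at 37 °C. Viability was read as ATP-coupled CellTiter-Glo luminescence.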
The depositor's hits bear a star; i = inactive; ? = inconclusive; nt = not tested or not shown; [ ] = remark or other dose. The list is not random: actives were taken first. Their share in the collection is about 11%. Unless noted, the call rests on the fitted dose curve; in most records, active means well fitted curve in the direction sought with a large enough effect; inconclusive means small, poorly fitted or top-dose-only effect, or another doubt; inactive means no such curve, though single readings can be large; an effect the other way counts as inactive or inconclusive. On the % scale 0 is the no-effect control and ±100 the full control effect; potency means the concentration at half of the fitted maximal effect.

SMILES	Luciferase inh	hNpr1 antagonist	HEK293 tox	NIH3T3 tox
CNC(=O)c1cc(C2CC2)nc2c1c(C1CCCN1C(=O)C1CCCC1)nn2C (centres undefined)	nt	nt	-8%	-5%
O=C(NCCCc1ccccc1)c1n[nH]c2c1CN(C(=O)c1ccc3c(c1)OCO3)CC2	nt	nt	?	35µM*
CCC1Oc2ccc(NC(=O)COc3ccccc3)cc2CN(Cc2ccc(OC)cc2)C1=O (centres undefined)	i	-7%	?	?
O=C(Cn1ccn2nc3c(c2c1=O)CCCC3)Nc1ccccc1	i	5%	?	i
Cn1ccnc1C(=O)N1CCC(N2C(=O)C3(CCCC3)C2c2ccccc2)CC1 (centres undefined)	i	0%	-8%	?
O=C(NC1CCCCC1)N1Cc2[nH]cnc2C[C@H]1c1nc(-c2ccc(Cl)cc2)no1	?	-5%[70.6 µM]	i	-27%[174 µM]
CCOCCCNC(=O)C1CCCN1Cc1cccc(-c2cccc(OC)c2)c1 (centres undefined)	nt	nt	25µM*	32µM*
CC(=O)Nc1ccc(CN2CCC3(CC2)CC(c2cccnc2)=NO3)cc1	i	-13%	-20%	5%
CCOc1ccc(C(=O)NCCn2ccn3nc(-c4cc(C)ccc4C)cc3c2=O)cc1	i	2%	?	-25%
CN1CC(=O)N(C2CCCNCC2)Cc2c1ncnc2N1CCCC(CO)C1 (centres undefined)	nt	nt	-6%	-13%
Cc1noc(C)c1C(=O)N1CCC2(CC1)CN([S+](C)(=O)[O-])Cc1ccccc1O2	nt	nt	-3%	-13%
CN(C)c1ccc(-c2ccnc(N[C@H]3CO[C@H]4[C@@H]3OC[C@H]4OC(=O)Nc3cccc(C#N)c3)n2)cc1	i	?	14µM*	?
O=[N+]([O-])c1cccc(-c2noc([C@@H]3Cc4nc[nH]c4CN3Cc3cccs3)n2)c1	i	?	?	79µM*
O=C(c1ccccc1F)N1CCCC(Cc2nc(C3CCOCC3)no2)C1 (centres undefined)	i	5%	-2%	-7%
COc1ccccc1-c1[nH]nc2ncc(-c3c(C)noc3C)nc12	i	2%[70.6 µM]	89µM*	?
O=C1c2cc(N3CCOCC3)nc(-c3ccccc3F)c2CN1CC1CC1	i	-13%[70.6 µM]	?	-64%[138 µM]
CC1(COc2ccc3[nH]ccc3c2)COc2ccc(C(=O)Nc3cccnc3)cc2N1 (centres undefined)	i	?	100µM*	89µM*
CC(C)NC(=O)c1ccccc1OCC1CCCN(Cc2ccc(F)cc2)C1 (centres undefined)	i	4%	40µM*	?
CC(=O)N(C1CCOCC1)C1CCN(C(=O)c2ccc(C)cc2)CC1	nt	nt	0%	-20%
Fc1ccc(-c2cnc3n2C[C@H](CN(Cc2ccccc2)Cc2ccccc2)OC3)cc1	i	-20%[70.6 µM]	35µM*	28µM*
COc1ccc(C(=O)N2CCCC3(C2)C(=NC2CCCCC2)NC(=O)N3c2cc(F)cc(F)c2)cc1 (centres undefined)	nt	nt	i	-8%
Cc1nn(C)c2nc(-c3ccccn3)nc(NCc3ccc4c(c3)OCO4)c12	?	-15%	32µM*	28µM*
Cc1noc(C)c1-c1cnc2[nH]cc(CC(=O)NCc3cccnc3)c2c1	i	0%[70.6 µM]	?	32µM*
COCCN1Cc2ccccc2N(CC(O)Cc2ccccc2)CCC1=O (centres undefined)	nt	nt	?	-20%
CC(=O)Nc1cccc(-c2cc(-c3c(C)noc3C)c3cncn3c2)c1	i	-20%[70.6 µM]	?	?
SMILES	Luciferase inh	hNpr1 antagonist	HEK293 tox	NIH3T3 tox
COc1ccc(-n2c(=O)c(C(=O)N(C)C)nc3cccnc32)cc1	nt	nt	4%[172 µM]	i
Cc1nc(CNC(=O)c2ccc3oc(-c4cccc(F)c4)nc3c2)cs1	32µM*	2%	?	-1%
O=[S+]1([O-])CCN(Cc2ccc(-c3cnc4c(OCc5ccccc5)nccn34)cc2)CC1	?	11µM*	35µM*	22µM*
COc1ccc(-c2ccc3ncn(C4CC4)c(=O)c3n2)cc1OC	63µM*	3%[70.6 µM]	?	40µM*
O=C(c1cc(-c2cccc(C(F)(F)F)c2)c2cccn2n1)N1CCCC1	nt	nt	45µM*	?
O=C(NCC(F)(F)F)c1nc2sccn2c1-c1ccc(F)cc1	nt	nt	3%	-10%
CCC(OC)C(=O)N1CCN(c2nc(-c3ccccc3)nc3c2CCC3)CC1 (centres undefined)	i	-9%	?	-25%
OCC1(Cc2ccc(F)cc2)CCCN(c2nc3ccccc3s2)C1 (centres undefined)	i	?	40µM*	?
CC(=O)NC1CCN(c2ccc3nnc(C4CC4)n3n2)C1 (centres undefined)	nt	nt	-8%[172 µM]	?
COCCNc1ncc(-c2ccsc2)c2c1OCC2	22µM*	-13%[70.6 µM]	?	?
Cc1ccc(CN2C[C@@H]3C[C@H]2C(=O)N(CC2CC2)c2ccccc2O3)cc1	i	-18%[70.6 µM]	100µM*	100µM*
CCN1c2cc(C(=O)Nc3ccc(C(N)=O)cc3)ccc2C(=O)N2CCCCC21 (centres undefined)	i	19%	?	32µM*
CC(Oc1ccccc1)C(=O)N1CC(Oc2ccccc2-c2nc(-c3ccccc3)no2)C1 (centres undefined)	nt	nt	45µM*	35µM*
O=C(NCc1ccc(Cl)cc1)c1cc2n(n1)CC(c1ccc(Cl)cc1)OC2 (centres undefined)	i	?	?	35µM*
O=C(NCc1ccccc1)C1CCCN1c1nccc(Nc2ccccc2F)n1 (centres undefined)	nt	nt	?	-32%
CC(=O)N1CCN(c2ccc3nnc(C4CC4)n3n2)CC1	nt	nt	0%[172 µM]	-15%[138 µM]
Cc1noc(C)c1-c1cc2cc(CO)oc2c(NCc2ccc3c(c2)OCO3)n1	i	-5%[70.6 µM]	?	?
COc1cccc(C(=O)NC2CCCN(Cc3ccc(-c4cccc(OC)c4)cc3)C2)c1 (centres undefined)	nt	nt	32µM*	25µM*
COc1cccc(CN2CCCCCCN(C)C(=O)[C@@H]3CCC[C@@H]32)n1	i	-11%	?	?
CC1(C)[C@H](Cc2cc(CN3CCOCC3)on2)C[C@@H]1NC(=O)Nc1ccc(F)cc1	?	-14%[70.6 µM]	?	?
Cc1noc(C)c1-c1cnc2[nH]cc(CC(N)=O)c2c1	i	-4%[70.6 µM]	?	10µM*
CC(C)N1C[C@@H]2C[C@H]1C(=O)N(Cc1cccnc1)c1ccccc1O2	i	0%[70.6 µM]	-12%[172 µM]	?
COc1ccc2cc(C3CN(CCC(=O)NC(C)(C)C)CCO3)ccc2c1 (centres undefined)	?	?	45µM*	?
C[C@H]1CCCN1C(=O)c1nnc(COc2cccc(C(F)(F)F)c2)n1-c1cccnc1	i	0%[70.6 µM]	?	100µM*
